Design in all cases: scale not given: direction of the effect not stated beside the values
For assay [1], the target named is Protein translocase subunit SecA (Escherichia coli (strain K12)) (UniProt P10408). In words: Assay to Identify E. coli SecA ATPase Inhibitors. It counts as functional. As to conditions: 30 µM.
The target of assay [2] is T1, Ubiquitin-activating enzyme e1, putative (Leishmania donovani (strain BPK282A1)) (UniProt E9BSI1).
T1 sequence (whole entry): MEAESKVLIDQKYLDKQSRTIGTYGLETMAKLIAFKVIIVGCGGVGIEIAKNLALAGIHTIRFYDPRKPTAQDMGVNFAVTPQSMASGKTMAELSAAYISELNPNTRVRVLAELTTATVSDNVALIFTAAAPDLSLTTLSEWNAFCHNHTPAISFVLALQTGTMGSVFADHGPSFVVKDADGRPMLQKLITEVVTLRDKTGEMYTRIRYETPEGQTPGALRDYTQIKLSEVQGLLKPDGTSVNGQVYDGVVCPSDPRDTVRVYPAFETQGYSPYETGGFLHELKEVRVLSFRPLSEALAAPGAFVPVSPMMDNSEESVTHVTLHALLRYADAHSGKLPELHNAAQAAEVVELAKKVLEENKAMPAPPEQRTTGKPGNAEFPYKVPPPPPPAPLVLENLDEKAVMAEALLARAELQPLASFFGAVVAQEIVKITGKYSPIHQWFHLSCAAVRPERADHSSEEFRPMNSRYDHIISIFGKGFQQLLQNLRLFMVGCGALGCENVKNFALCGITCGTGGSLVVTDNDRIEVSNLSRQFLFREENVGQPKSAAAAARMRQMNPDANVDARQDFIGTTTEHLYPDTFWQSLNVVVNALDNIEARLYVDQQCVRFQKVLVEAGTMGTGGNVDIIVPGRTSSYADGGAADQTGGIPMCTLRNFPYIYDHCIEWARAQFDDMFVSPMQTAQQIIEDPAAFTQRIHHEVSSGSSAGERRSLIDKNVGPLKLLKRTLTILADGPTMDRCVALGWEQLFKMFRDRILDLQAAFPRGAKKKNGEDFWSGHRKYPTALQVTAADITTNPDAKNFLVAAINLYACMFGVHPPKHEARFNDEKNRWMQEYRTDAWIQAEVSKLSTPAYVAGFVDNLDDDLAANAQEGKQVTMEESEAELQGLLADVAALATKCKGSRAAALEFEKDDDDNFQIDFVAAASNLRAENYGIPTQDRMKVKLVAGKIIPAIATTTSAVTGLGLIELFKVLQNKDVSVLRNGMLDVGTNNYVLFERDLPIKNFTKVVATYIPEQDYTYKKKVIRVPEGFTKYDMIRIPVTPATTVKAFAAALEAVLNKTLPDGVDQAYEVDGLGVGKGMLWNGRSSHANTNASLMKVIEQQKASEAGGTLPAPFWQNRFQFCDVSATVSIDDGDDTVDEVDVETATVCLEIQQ
Put plainly: Leishmania donovani Ubiquitin Activating Enzyme (LdE1). It counts as functional. As to conditions: 30 µM.

In assay [3] the target is AMP-activated protein kinase, AMPK (Homo sapiens) (UniProt P54646+O43741+P54619+Q9UGJ0+Q9Y478+Q13131+Q9UGI9). In words: AMP-dependent Kinase enzyme assay. An in vitro enzyme assay that detects ADP turnover that is directly proportional to AMPK activity. This uses naive AMPK that is activated during the assay with MK-8722. It counts as functional. As to conditions: 30 µM.

Assay [4] concerns the target Sialic acid-binding Ig-like lectin 9 (Homo sapiens) (UniProt Q9Y336). In words: Hs-Siglec9 ALPHAscreen SOP 20170721. As to conditions: 10 µM. In general terms: In Alpha technology, singlet oxygen from a donor bead excites a nearby acceptor bead.
Assay [5] relates to Trypanosoma cruzi. Put plainly: Trypanosoma cruzi phosphomannomutase and mannose-1-phosphate guanylyltransferase assay. It counts as functional. As to conditions: 10 µM.
Assay [6] has as its target T2, Arginase-2, mitochondrial (Homo sapiens) (UniProt P78540).
T2 sequence (whole entry): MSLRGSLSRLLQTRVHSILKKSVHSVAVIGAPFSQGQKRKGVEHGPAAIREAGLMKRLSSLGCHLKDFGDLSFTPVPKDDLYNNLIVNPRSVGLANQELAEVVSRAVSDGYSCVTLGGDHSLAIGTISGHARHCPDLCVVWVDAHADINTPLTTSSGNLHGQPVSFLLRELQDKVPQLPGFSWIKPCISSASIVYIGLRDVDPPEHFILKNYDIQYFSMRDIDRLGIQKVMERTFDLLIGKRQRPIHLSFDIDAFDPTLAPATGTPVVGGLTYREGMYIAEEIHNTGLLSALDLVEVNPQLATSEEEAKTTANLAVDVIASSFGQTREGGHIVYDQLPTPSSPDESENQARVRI
Put plainly: in vitro enzyme assay to detect the production of urea directly proportional to the activity of Arginase II. Note: in the data most compounds retested in dose-response had high values. It is filed as functional. As to conditions: 33.3 µM.

Assay [7] concerns the target T3, Proteasome subunit beta (Trypanosoma cruzi) (UniProt O96673).
T3 sequence (whole entry): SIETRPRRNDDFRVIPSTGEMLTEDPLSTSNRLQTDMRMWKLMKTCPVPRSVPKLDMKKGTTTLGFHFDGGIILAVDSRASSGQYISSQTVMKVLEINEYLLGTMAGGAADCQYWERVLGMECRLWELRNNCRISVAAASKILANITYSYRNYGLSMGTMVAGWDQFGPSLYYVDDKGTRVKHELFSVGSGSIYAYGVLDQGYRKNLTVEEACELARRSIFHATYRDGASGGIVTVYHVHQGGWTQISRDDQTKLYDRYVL
Put plainly: Trypanosoma cruzi proteasome chymotrypsin-like activity (TcProtChymo) assay. Note: in the data most compounds retested in dose-response had high values. It is filed as functional. As to conditions: 9.37 µM.

For assay [8], the species on record is Homo sapiens. In words: To identify inhibition of the IFN signalling (Jak-Stat) pathway via expression of an eGFP reporter gene under the control of an IFN-stimulated response element (ISRE) containing MxA promoter. It is filed as functional. As to conditions: 30 µM.
Assay [9] concerns the target T4, Tyrosyl-tRNA synthetase, putative (Trypanosoma cruzi (strain CL Brener)) (UniProt Q4DSP6).
T4 sequence (whole entry): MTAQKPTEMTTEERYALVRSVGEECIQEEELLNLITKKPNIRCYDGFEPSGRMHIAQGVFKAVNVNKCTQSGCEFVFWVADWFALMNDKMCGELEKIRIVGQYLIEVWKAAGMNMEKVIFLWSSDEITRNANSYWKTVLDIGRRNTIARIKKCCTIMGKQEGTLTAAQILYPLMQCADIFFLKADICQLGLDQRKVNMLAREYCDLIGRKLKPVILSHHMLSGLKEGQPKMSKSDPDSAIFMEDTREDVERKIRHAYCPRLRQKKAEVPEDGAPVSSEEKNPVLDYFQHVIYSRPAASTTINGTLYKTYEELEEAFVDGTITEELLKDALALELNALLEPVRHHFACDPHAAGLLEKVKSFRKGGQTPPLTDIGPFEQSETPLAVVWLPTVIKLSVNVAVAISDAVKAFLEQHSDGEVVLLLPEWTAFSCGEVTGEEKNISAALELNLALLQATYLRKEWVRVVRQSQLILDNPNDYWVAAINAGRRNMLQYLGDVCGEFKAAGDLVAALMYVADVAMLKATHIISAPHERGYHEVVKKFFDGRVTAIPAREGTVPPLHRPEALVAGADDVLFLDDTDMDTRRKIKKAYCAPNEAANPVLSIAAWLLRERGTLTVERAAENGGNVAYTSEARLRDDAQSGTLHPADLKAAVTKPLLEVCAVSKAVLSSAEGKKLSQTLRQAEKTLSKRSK
Put plainly: Trypanosoma cruzi tyrosyl tRNA synthetase (TcYRS) _High Tyrosine SOP. Note: in the data most compounds retested in dose-response had high values. As to conditions: 30 µM. It counts as functional.

The target in assay [10] is T4, Tyrosyl-tRNA synthetase, putative (Trypanosoma cruzi (strain CL Brener)). Put plainly: Trypanosoma cruzi tyrosyl tRNA synthetase (TcYRS) SOP. It is filed as functional. As to conditions: 30 µM.
The target in assay [11] is Chromo domain-containing protein 1 (Saccharomyces cerevisiae (strain ATCC 204508 / S288c) (Baker's yeast)) (UniProt P32657). In words: ScCHD-1 Enzyme Inhibition Assay. Note: in the data most compounds retested in dose-response had high values. It counts as functional. As to conditions: 30 µM.
Chain of Chromo domain-containing protein 1 (Saccharomyces cerevisiae (strain ATCC 204508 / S288c) (Baker's yeast)) (P32657 whole entry, the tested form may be a part): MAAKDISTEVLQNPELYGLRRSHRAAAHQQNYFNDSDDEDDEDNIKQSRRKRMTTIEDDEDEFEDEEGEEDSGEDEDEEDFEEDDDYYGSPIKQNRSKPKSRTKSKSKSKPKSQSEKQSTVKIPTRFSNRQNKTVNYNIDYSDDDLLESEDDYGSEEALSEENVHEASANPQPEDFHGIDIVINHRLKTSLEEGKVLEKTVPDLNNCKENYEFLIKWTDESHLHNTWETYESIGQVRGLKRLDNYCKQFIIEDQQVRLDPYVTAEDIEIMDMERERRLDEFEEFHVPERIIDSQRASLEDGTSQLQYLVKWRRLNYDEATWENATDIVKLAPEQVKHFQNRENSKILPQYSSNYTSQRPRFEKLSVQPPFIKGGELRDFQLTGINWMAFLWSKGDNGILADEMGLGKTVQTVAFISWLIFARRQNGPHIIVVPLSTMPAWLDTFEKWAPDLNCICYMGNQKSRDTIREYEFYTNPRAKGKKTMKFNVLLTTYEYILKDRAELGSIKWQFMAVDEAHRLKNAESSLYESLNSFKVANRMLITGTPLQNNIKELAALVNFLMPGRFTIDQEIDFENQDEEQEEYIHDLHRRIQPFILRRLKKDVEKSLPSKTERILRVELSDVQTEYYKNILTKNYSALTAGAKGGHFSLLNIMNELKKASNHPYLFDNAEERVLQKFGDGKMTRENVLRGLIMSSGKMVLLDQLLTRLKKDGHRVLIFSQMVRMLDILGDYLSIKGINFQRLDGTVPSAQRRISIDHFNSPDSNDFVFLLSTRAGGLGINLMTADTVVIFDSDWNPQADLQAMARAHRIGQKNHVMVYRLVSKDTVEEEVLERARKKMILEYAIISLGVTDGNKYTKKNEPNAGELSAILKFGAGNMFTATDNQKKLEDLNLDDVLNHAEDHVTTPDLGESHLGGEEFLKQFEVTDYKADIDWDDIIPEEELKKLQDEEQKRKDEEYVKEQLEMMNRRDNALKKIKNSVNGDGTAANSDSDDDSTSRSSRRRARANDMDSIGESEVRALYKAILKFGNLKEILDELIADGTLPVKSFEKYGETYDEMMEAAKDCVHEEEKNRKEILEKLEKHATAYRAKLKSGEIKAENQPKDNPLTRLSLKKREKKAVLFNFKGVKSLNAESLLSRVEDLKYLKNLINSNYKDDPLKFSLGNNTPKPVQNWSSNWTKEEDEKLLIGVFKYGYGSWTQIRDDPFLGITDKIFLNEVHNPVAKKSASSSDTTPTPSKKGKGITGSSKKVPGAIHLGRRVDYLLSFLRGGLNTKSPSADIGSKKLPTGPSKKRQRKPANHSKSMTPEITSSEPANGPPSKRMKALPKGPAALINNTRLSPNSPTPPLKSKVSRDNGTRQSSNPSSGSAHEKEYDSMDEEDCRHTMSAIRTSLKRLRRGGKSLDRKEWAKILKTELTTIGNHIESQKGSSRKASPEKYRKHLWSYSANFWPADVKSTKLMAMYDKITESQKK

The structures appear in SMILES notation. For some of these results: Potency and affinity values are given separately.

Chain of Sialic acid-binding Ig-like lectin 9 (Homo sapiens) (Q9Y336 whole entry): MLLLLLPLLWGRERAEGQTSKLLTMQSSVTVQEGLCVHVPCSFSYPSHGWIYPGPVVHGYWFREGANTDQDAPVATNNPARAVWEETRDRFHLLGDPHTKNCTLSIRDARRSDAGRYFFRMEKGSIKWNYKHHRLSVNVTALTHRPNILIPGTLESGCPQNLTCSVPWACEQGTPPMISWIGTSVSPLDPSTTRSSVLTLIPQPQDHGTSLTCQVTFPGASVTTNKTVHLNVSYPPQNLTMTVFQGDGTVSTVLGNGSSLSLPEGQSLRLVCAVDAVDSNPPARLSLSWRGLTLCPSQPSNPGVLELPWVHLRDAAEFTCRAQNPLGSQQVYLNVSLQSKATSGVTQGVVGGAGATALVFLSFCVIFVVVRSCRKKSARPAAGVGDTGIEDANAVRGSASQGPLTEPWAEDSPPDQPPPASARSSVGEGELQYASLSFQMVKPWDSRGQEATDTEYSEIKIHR
Chain of Protein translocase subunit SecA (Escherichia coli (strain K12)) (P10408 whole entry): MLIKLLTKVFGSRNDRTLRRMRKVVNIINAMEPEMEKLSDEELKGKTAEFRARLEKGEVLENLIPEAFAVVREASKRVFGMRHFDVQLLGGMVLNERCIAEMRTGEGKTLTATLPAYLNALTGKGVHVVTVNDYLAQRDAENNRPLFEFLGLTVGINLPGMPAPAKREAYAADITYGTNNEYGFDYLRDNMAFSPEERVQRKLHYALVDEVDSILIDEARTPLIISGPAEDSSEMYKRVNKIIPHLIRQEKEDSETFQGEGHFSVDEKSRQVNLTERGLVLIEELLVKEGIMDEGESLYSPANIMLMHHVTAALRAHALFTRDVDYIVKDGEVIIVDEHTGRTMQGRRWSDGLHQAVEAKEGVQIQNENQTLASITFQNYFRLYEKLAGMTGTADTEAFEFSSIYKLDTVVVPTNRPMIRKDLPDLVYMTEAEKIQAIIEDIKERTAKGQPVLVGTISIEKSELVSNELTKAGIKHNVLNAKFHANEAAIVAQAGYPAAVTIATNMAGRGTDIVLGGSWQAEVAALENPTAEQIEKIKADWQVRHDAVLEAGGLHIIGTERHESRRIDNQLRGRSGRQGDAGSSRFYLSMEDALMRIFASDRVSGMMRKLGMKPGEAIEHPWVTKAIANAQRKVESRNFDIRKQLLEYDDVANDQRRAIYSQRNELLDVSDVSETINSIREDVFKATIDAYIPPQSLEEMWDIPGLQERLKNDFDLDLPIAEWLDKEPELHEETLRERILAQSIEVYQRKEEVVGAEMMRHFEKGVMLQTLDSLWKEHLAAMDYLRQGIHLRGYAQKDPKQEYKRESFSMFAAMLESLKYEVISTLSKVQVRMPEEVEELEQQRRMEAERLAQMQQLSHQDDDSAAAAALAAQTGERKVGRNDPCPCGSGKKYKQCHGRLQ

With `Cc1nc(NCCc2ccc(Cl)cc2)cc(C(=O)N2CCOCC2)n1`, the Percent Effect in assay [1] is 0.862%; in assay [2], 5.2%; in assay [3] it was -3.84%; in [4] it was 11.5%; in assay [5], 3.64%; in assay [6], -44.1%. Moreover, the Percent Effect in [7] is 9.98%; in assay [8], 23.7%; in assay [9] it was 7.53%; in [10], 16.1%; in [11], -2.1%.

For `CCC(=O)N1Cc2nccn2CC(CN(C)Cc2cccnc2)C1` (stereo unspecified), the Percent Effect is -1.64% in assay [1]; 13.3% in assay [2]; 10.6% in assay [3]; -7.3% in assay [4]; -4.72% in [5]; 1.17% in [6]. Besides, the Percent Effect in assay [7] is 7.49%; in assay [8], -7.96%; in [9] it was 4.25%; in assay [10] it was 8.97%; in assay [11] it was -6.9%.

With `CC(=O)N1CCC(Cc2cnc(-c3c(C)n[nH]c3C)cn2)C1` (stereo unspecified), the Percent Effect in assay [1] is -5.08%; in assay [2], 0%; in [3] it was 10%; in assay [4] it was -2.02%; in [5], 1.97%; in assay [6], 0.233%. Further, the Percent Effect in assay [7] was 4.67%; in [8], -10.8%; in [9], 3.19%; in assay [10], 1.28%; in assay [11] it was 0.0811%.

In the case of `Cc1cccnc1NC(=O)CC1(Cn2cnnn2)CCCCC1`, the Percent Effect was -5.51% in assay [1]; 21.1% in [2]; -0.535% in assay [3]; 3.53% in assay [4]; 1.66% in assay [5]; 1.18% in assay [6]. The Percent Effect in assay [7] was 9.11%; in [8] it was -4.12%; in [9] it was 3.19%; in assay [10] it was 13%; in assay [11] it was -13.8%.

For the compound `Cn1ccnc1-c1cccc(NC(=O)NCCCO)c1`, the Percent Effect in [1] was -0.628%; in assay [2], 6.94%; in [3], -4.42%; in assay [4] it was 2.52%; in [5], 0.875%; in assay [6], 19.4%. Also, the Percent Effect was 11.8% in assay [7]; 15.7% in assay [8]; 5.26% in assay [9]; 7.69% in assay [10]; -4.21% in assay [11].

Take `Cc1nc(Nc2nnc(C)s2)cc(C2CCCN2C)n1` (stereo unspecified): the Percent Effect in [1] is -1.27%; in [2] it was 16%; in assay [3] it was 3.75%; in assay [4], -11.6%; in [5] it was -2.95%; in assay [6], -4.43%. The Percent Effect is 15.1% in assay [7]; 29.1% in assay [8]; 2.13% in [9]; 3.85% in assay [10]; -6.23% in assay [11].

With `NC(=O)c1cc(C2CCCN(C(=O)CCc3cscn3)C2)n[nH]1` (stereo unspecified), the Percent Effect in assay [1] was -1.95%; in assay [2] it was 0%; in [3], 9.04%; in assay [4], 3.83%; in assay [5], 1.69%; in [6] it was -0.356%. For the same compound, the Percent Effect was 1.86% in assay [7]; 8.48% in assay [8]; 2.91% in assay [9]; 2.44% in [10]; -5.18% in assay [11].

In the case of `O=S(=O)(Cc1ccccc1)NCC1CCN(c2cnccn2)CC1`, the Percent Effect in [1] is -2.03%; in assay [2] it was 10.4%; in assay [3] it was 5.37%; in [4], -3.08%; in assay [5] it was -6.02%; in [6], -3.23%. The Percent Effect was 10.4% in assay [7]; 9.96% in assay [8]; 3.17% in [9]; 6.41% in assay [10]; -7.97% in [11].

Take `Cn1cnnc1C1CCCN(C(=O)NCc2ccc3c(c2)OCO3)C1` (stereo unspecified): the Percent Effect in assay [1] was -5.4%; in assay [2] it was -10.4%; in assay [3] it was -2.19%; in assay [4], -7.32%; in [5], 3.43%; in assay [6], -12.8%. For the same compound, the Percent Effect in [7] is 11.2%; in assay [8], -5.11%; in assay [9], 9.52%; in assay [10], 23.5%; in [11], -12.6%.

As for `COc1cc2cc(C(=O)O)n(C)c2c(OC)c1OC`, the Percent Effect in assay [1] is 2.1%; in [2], -9.33%; in assay [3], 13.7%; in [4], 8.78%; in assay [5], -4.71%; in assay [6], -5.46%. The Percent Effect was 13.9% in assay [7]; 1.84% in assay [8]; -3.17% in [9]; -5.13% in assay [10]; -10% in assay [11].

Take `c1ccc(-c2nnc(CNCCn3cccn3)o2)cc1`: the Percent Effect in assay [1] is -3.18%; in assay [2] it was -10.1%; in assay [3] it was 1.44%; in assay [4] it was -1.76%; in [5], 1.79%; in assay [6], 3.04%. The Percent Effect in [7] was 1.72%; in [8], -4.79%; in [9] it was 6.4%; in [10], 8.86%; in assay [11], -8.2%.
